Sampled rows, rich in hits. Any-hit rate of the full collection: about 12%.
BAZ2B block = qHTS Assay for Inhibitors of BAZ2B | AID 504333, 2011 | 4.4% of 360,000 active | Bromodomain adjacent to zinc finger domain protein 2B (Homo sapiens), Q9UIF8 | AlphaScreen BAZ2B-H3K14Ac peptide displacement | Potency, µM (top dose mostly 114 µM), without a hit: at the top dose activity change, negative = inhibition, hits mostly inhibitors; note: % is set by controls: 0 for no effect and ±100 for the full control effect; nearly all actives have a fitted effect of over 60% in size
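In this displacement format the biotinylated H3(5-23) peptide acetylated at Lys14 serves as ligand at 50 nM, with BAZ2B at 50 nM in PBS pH 7.4 containing 0.01% Tween-20. Donor and acceptor beads are 10 ug/mL final.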
JMJD2A Tudor inh = qHTS Assay for Inhibitors of JMJD2A-Tudor Domain | Lysine-specific demethylase 4A (Homo sapiens), O75164 | AlphaScreen JMJD2A-Tudor / H3K4me3 peptide binding | Potency, µM (titrated, usually from 114 µM), for inactives: at the highest dose activity change, negative = inhibition, usual class: inhibitors | 4.4% of 390,000 active | AID 504339, 2011; note: % is set by controls: 0 for no effect and ±100 for the full control effect; nearly all actives have a fitted effect of over 50% in size
G9a block = qHTS Assay for Inhibitors of Histone Lysine Methyltransferase G9a | Histone-lysine N-methyltransferase EHMT2 (Homo sapiens), Q96KQ7 | G9a H3K9 monomethylation, AlphaScreen, 2 h | Potency, µM (doses to about 102 µM), without a hit: at the highest dose activity, negative = inhibition, usual class: inhibitors | 8.8% of 350,000 active | AID 504332, 2011; note: % is set by controls: 0 for no effect and ±100 for the full control effect; nearly all actives have a fitted effect of over 75% in size
Target sequence (Q96KQ7 913-1193 limits assumed): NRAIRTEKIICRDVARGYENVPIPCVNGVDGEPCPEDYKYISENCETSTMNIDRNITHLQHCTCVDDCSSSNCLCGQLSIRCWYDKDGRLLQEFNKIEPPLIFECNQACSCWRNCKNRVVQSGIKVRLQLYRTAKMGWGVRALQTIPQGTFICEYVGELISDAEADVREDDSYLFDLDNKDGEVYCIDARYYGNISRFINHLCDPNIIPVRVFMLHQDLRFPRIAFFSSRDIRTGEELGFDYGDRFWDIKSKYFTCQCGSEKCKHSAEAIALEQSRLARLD
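G9a (20 nM) preincubated 15 min RT with compounds, then 500 nM biotinylated H3K9 peptide and 20 uM SAM added; 2 h RT reaction. Monomethyl-H3K9 product detected by AlphaScreen with anti-H3K9me1 antibody, streptavidin donor and anti-rabbit IgG acceptor beads.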
L3MBTL1 inh = qHTS Assay for the Inhibitors of L3MBTL1 | Lethal(3)malignant brain tumor-like protein 1 (Homo sapiens), Q9Y468 | AlphaScreen L3MBTL1–H3K9me1 peptide binding | Potency, µM (titrated, usually from 57.1 µM), without a hit: at the top dose activity, negative = inhibition, most hits filed as inhibitors | 0.66% of 230,000 active | AID 485360, 2010; note: % is set by controls: 0 for no effect and ±100 for the full control effect; nearly all actives have a fitted effect of over 60% in size
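AlphaScreen proximity signal between nickel-chelate acceptor and streptavidin donor beads (final 10 ug/mL) reports binding of 50 nM L3MBTL1 to 75 nM biotin-H3 K9me1 peptide; complex incubated with compounds 30 min at room temperature; cefsulodin titration as control.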
Sfp PPTase inh = qHTS Assay for Inhibitors of Bacillus subtilis Sfp phosphopantetheinyl transferase (PPTase); 4'-phosphopantetheinyl transferase ffp (Bacillus subtilis), Q9F4F7; Biochemical Sfp PPTase activity, qHTS; Potency, µM, for the others: largest response in the series, negative = inhibition, usual class: inhibitors; 3.5% of 310,000 active;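 note: the enzyme is Sfp with the accession as filed and its product quenches rhodamine fluorescence; 0% = enzyme reaction without inhibitor and -100% = no enzyme wells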
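Compounds were incubated with enzyme (final 15 nM) for 15 min at room temperature before substrate addition started the reaction. Fluorescence at 525 nm excitation, 598 nm emission was recorded immediately and after 30 minutes.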
HP1b binding inh = HTS for Inhibitors of HP1-beta Chromodomain Interactions with Methylated Histone Tails. Chromobox protein homolog 1 (Homo sapiens), P83916. AlphaScreen HP1-beta / biotin-H3K9me3 peptide binding. Potency, µM (highest dose often 114 µM), for the others: top-dose activity change, negative = inhibition, actives largely listed as inhibitors. 0.56% of 390,000 active. AID 540317, 2011; note: nearly all actives have a fitted effect of over 70% in size
Target sequence (P83916 whole entry, looked up): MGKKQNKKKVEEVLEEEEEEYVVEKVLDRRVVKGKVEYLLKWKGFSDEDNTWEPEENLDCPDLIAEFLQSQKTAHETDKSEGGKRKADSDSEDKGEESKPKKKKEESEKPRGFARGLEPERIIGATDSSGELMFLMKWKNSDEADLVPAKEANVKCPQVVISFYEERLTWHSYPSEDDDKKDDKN
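AlphaScreen: HP1-beta (50 nM) preformed 30 min with biotin-H3(1-18)K9me3 peptide (50 nM) in PBS pH 7.4, 0.01% Tween-20. Compound added for 30 min at RT, then streptavidin donor/nickel chelate acceptor beads (10 ug/mL) for 30 min.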
Active calls of the source: *; u = inconclusive; x = not tested or not shown; ! = not confirmed by another sample; [ ] = remark or other dose. Calls come from the whole dose curve; as a rule, active = well fitted curve in the direction sought with a large enough effect; inconclusive = small, poorly fitted or top-dose-only effect, or another doubt; inactive = no such curve, though single readings can be large; an effect the other way counts as inactive or inconclusive. Potency is the fitted concentration of half-maximal effect.

SMILES | BAZ2B block | JMJD2A Tudor inh | G9a block | L3MBTL1 inh | Sfp PPTase inh | HP1b binding inh
CCCCC/C=C\C/C=C\C/C=C\C/C=C\CCCC(=O)O[C@@H](CO)COCCCCCCCCCCCCCCCC | x | x | 9%[59 µM] | x | 14% | x
Cc1ccc(NS(=O)(=O)c2c(C)nc3sccn3c2=O)cc1 | -5% | -13% | 10% | 2% | 17% | 24%
O=C(CSc1ccc(-c2ccccn2)nn1)NC1CCCCC1 | 4µM* | 3.5µM* | 31% | x | -27% | 30%
CCCCNc1ccc2c3c(cccc13)C(=O)N(CCCC)C2=O | 141% | 171% | 323% | 197% | 28µM* | 258%
COc1ccc(/C=N/N2C(=O)CSC2=S)cc1Br | -1% | u | 2%[12.7 µM] | -28% | x | -12%
C=CCOC(=O)c1[nH]c2c(c1C)C(=O)CC(c1ccco1)C2 (stereo unspecified) | 50µM* | 20µM* | u | u | u | 28µM*
O=c1cnc2cnc(N3CCNCC3)nc2n1Cc1cccs1 | x | x | -4%[12.7 µM] | x | -2% | x
COc1ccc(-n2c(CN3CCN(c4ccccn4)CC3)nc3ccc([N+](=O)[O-])cc3c2=O)c(OC)c1 | u | u | 32µM* | u | 5% | 3%
Nc1ccc(Sc2ccc([N+](=O)[O-])cc2)cc1 | 35µM* | u | 56µM* | x | 5% | u
COc1ccc(-c2csc(Nc3ncccc3C)n2)cc1OC | u | u | u | x | -11% | -4%
N#Cc1c(NCCN)nc(NCc2ccccc2)c2c1CCN(Cc1ccccc1)C2 | u | u | 45µM* | -7% | -29% | -15%
CCOC(=O)C1(Cc2ccccc2C)CCCN(Cc2cc(OC)c(O)c(OC)c2)C1 (stereo unspecified) | -26% | 0%[57.1 µM] | 45µM* | -19% | -13% | 28%
N#CCCn1c(=O)c(-c2cccc(C#N)c2)nc2cnc(N3CCOCC3)nc21 | x | x | 8%[0.501 µM] | x | 29% | x
O=C(O)c1c(Cl)cccc1Cl | u | -23% | 8%[0.501 µM] | 4% | x | 55%
CSC1=C(C#N)C(c2ccc(C(C)C)cc2)CC(=O)N1 (stereo unspecified) | -1% | -17% | u | x | -2% | 21%
C=CCOC(=O)N[C@H](C[N+](=O)[O-])c1ccccc1 | x | x | x | x | 9% | x
Cc1cc2c(cc1S(=O)(=O)NCc1ccc(F)cc1)OCC(=O)N2 | -27% | -23% | -42%[59 µM] | x | x | 20%
O=C(Nc1cc(Cl)cc2c1[nH]c1cnccc12)c1cccnc1 | x | x | x | x | -15% | x
COc1cnc(-c2ccccn2)nc1Oc1c(C)cccc1C | 22µM* | -25% | u | u | 15% | 32%
Cc1cc(=O)n(Cc2cccc(Cl)c2)c2c1c(C)nn2-c1ccccc1 | -10% | 14% | 31%[59 µM] | x | x | 55%
CCCCCCCCCCOC(=O)Cn1c(COc2ccc(OC)cc2)[n+](C)c2ccccc21 | -17% | u | u | 0% | 35µM* | 16%
COc1cccc(NC(=O)C2CCN(C(=O)NC3CCCCC3)CC2)c1 | -11% | -4% | 15% | x | 7% | 37%
O=c1c(-c2ccc(F)cc2)nc2cnc(N3CCNCC3)nc2n1C1CC1 | x | x | 13%[0.501 µM] | x | 4% | x
COc1ccc(CNC(=O)c2ccc3nc(C(C)C)oc3c2)cc1OC | -3% | -15% | 4%[59 µM] | x | x | 14%[57 µM]
CCOc1ccccc1NC(=O)C1CCCN(c2ncnc3onc(-c4ccc(F)cc4)c23)C1 (stereo unspecified) | 12%[57.1 µM] | -14% | -1%[59 µM] | x | x | 17%
SMILES | BAZ2B block | JMJD2A Tudor inh | G9a block | L3MBTL1 inh | Sfp PPTase inh | HP1b binding inh
COCCN1CCN(Cc2ccc(C(=O)NC(C)C)cc2)C(=O)C1=O | -6% | 9% | 5%[12.7 µM] | x | x | 37%
CN1CCC/C1=C/C=C1\SC(=S)NC1=O | u | -30% | 10µM* | -18% | 28µM* | -15%
COc1cccc(-c2nc3c(c(=O)[nH]c(=O)n3Cc3ccccc3)n2CCO)c1OC(F)F | 9% | 4% | 25% | x | 0% | 1%
NCc1c(O)ccc2ccccc12 | -29% | x | 7.9µM* | 2% | 13% | x
CC[N+]1=CN(c2ccccc2)C(C)=CC1(C)C | -7% | u | 1.8µM* | -7% | -12% | -11%
CC(C)Sc1nnc(CNC(=O)C23CC4CC(CC(C4)C2)C3)n1C1CCCCC1 | 8% | -27% | 20µM* | 1% | -6% | 17%
CCOC(=O)C1=C(O)c2ccccc2C(=O)/C1=C\c1ccc(C)cc1 | 20µM* | 40µM* | 2.5µM* | -16% | 11µM* | 35µM*
O=C(CSCc1ccc(F)cc1)NCc1ccc(F)cc1 | 0% | 100µM*! | 18%[59 µM] | x | 22% | 28%
Cc1cc(C)cc(C(=O)NC(CC(N)=O)c2ccc(N3CCN(C)CC3)c([N+](=O)[O-])c2)c1 (stereo unspecified) | -3% | 0% | u | -4% | 9% | 42%
O=C(CSc1ccsc1[N+](=O)[O-])N1CCCCCC1 | x | -13% | 45µM* | x | -9% | 4%
COc1ccc(-n2cc(CNCc3cnc4ccccn34)c(-c3cccc(F)c3)n2)cc1 | 45µM* | -23%[11.4 µM] | x | -23% | u | -25%
CC(C)OC(=O)CN1C(=O)S/C(=C/c2ccc(N3CCCCC3)o2)C1=O | u | u | u | x | 8.9µM* | -14%
Cc1ccc(Sc2ccc(N3CCC(C(=O)Nc4ccc(C)c(F)c4)CC3)nn2)cc1 | 1% | -9% | 6%[59 µM] | x | x | 22%
Cc1ccc2nc3c(cc(C(=O)NCC4CCCO4)c(=N)n3C(C)C)c(=O)n2c1 (stereo unspecified) | 2% | -11% | -22%[59 µM] | x | x | 17%
CCN(CC)CCN1C(=O)c2ccccc2NC1c1ccc(OC)c(COc2ccc(NC(C)=O)cc2)c1 (stereo unspecified) | x | -25%[57.1 µM] | x | x | x | 21%[57 µM]
CCN1CCN(c2ncc3c(n2)CCN(Cc2ccc(C)s2)C3)CC1 | u | 79µM* | u | x | x | -20%
Cc1cc(=O)c2c(O)c3c(O)cc(=O)c4c3c3c(cc(O)c1c23)C(C)(C)C=4O | x | x | x | x | 56µM*! | x

Source: PubChem BioAssay
